This passage reports GFP signal change (wild-type ribosome), OD600 change and RFP signal change results from PubChem BioAssay AID720706 (Broad Institute, 2013).

The whole screen tested about 350,000 compounds, of which about 5,500 (1.6%) were called active. The sample holds actives, similar compounds and a random draw of the others, so the mix is not that of the screen.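 The calls were made as follows: active = significant combined selectivity score with lowered wild-type GFP, culture density cut under 30%, mutant RFP and density less affected; inactive = any of these conditions unmet.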

This experiment is described as follows: GFP drop in mixed WT/humanized-ribosome E. coli culture – GFP/RFP fluorescence, OD600, single point, bacterial rRNA inhibitor project, primary screen (AID 720706). Conditions: E. coli WT GFP vs humanized-ribosome RFP mutants, 24 h; GFP signal change (wild-type ribosome): stronger effect = lower value, DMSO median 0, no signal -100; OD600 change: measured here: OD600 growth, DMSO median 0, no signal -100; RFP signal change: measured here: RFP humanized mutant strains, DMSO median 0, no signal -100, concentration not given here.
Regarding `O=S(=O)(N[C@@H]1CC[C@H](CCn2cc(C3(O)CCCC3)nn2)O[C@@H]1CO)c1ccc(Cl)cc1`, the GFP signal change (wild-type ribosome) is 1% (inactive), the OD600 change is -3.78% and the RFP signal change was determined as -2.53%.
Taken in the same sequence, the figures for `O=C(c1ccccn1)N1CC(=O)N2[C@H](CO)[C@H](c3ccc(C#CCc4ccccc4)cc3)[C@H]2C1` were 1.93% (inactive), -4.41% and -3.49%.
For `COc1ccc(CCNc2ncnc3c2nnn3Cc2ccccc2)cc1`, the GFP signal change (wild-type ribosome) is 4.94% (inactive), the OD600 change was 7.23% and the RFP signal change is -1.23%.
Taken in the same sequence, the figures for `COc1ccc2c3c(n(C)c2c1)[C@H](CO)N(S(=O)(=O)c1ccc(C)cc1)CC31CCN(C(=O)c2ccccn2)CC1` were -3.17% (inactive), -3.75% and 3.99%.
Taken in the same sequence, the figures for `Cc1ncoc1C(=O)NCCC(c1ccccc1)c1ccccc1` were -22.1% (active), -9.13% and 0.235%.
Taken in the same sequence, the figures for `O=C(NCCS(=O)(=O)N1CCN(c2ccccc2)CC1)c1cc(=O)c2ccccc2o1` were 1.78% (inactive), 2.38% and -0.491%.
On to `O=C(Nc1ccc(Cl)cc1)C1c2cccc[n+]2CC(=O)N1Cc1ccc2c(c1)OCO2` (configuration not stated), for which the GFP signal change (wild-type ribosome) is 4.36% (inactive), the OD600 change was 0.665% and the RFP signal change was -2.94%.
Taken in the same sequence, the figures for `O=S(=O)(NCCc1ccc(F)cc1)c1cccc2cccnc12` were -26.1% (inactive), -23% and -1.09%.
On to `CCCc1c(C(=O)O)cnn1-c1ccc(Cl)cc1`, for which the GFP signal change (wild-type ribosome) was -6.54% (inactive), the OD600 change stood at -3.54% and the RFP signal change was 0.509%.
Taken in the same sequence, the figures for `CNC(=O)C[C@H]1CC[C@H]2[C@H](COc3ccc(NC(=O)Nc4ccc(F)cc4)cc3C(=O)N2C)O1` were 1.92% (inactive), 1.94% and -3.24%.
Taken in the same sequence, the figures for `O=C(NC1CCC1)[C@@H]1[C@@H](CO)[C@@H]2Cn3c(ccc(/C=C/c4ccccc4)c3=O)[C@@H]2N1Cc1ccncc1` were -9.73% (inactive), -7.87% and 7.36%.
Taken in the same sequence, the figures for `CN1CCN(c2nc(Nc3ccc(O)cc3)nc3ccccc23)CC1` were -21.6% (active), 2.64% and 1.85%.
Take `Cc1ccccc1-c1cc(C(=O)NCC2CC2)n(CC2CC(c3cccnc3)=NO2)n1` (configuration not stated): the GFP signal change (wild-type ribosome) is -8.08% (inactive), the OD600 change is -3.34% and the RFP signal change amounted to -12%.
Taken in the same sequence, the figures for `COc1ccccc1C#Cc1ccc2c(c1)O[C@@H](CN(C)Cc1cncnc1)[C@H](C)CN([C@@H](C)CO)S2(=O)=O` were -12.1% (inactive), -13.6% and 10%.
Taken in the same sequence, the figures for `CCN(/N=C/c1ccc(N(C)C)cc1)c1nc2ccccc2[nH]1` were -22.8% (active), -10.9% and -2.86%.
Consider `CCOc1cc(C=NNC(=O)CCCC(=O)NN=Cc2ccc(O)c(OCC)c2)ccc1O`, for which the GFP signal change (wild-type ribosome) was 4.33% (inactive), the OD600 change was -0.6% and the RFP signal change was 2.51%.
Taken in the same sequence, the figures for `Cc1c(/C=N\NC(=O)c2cc3ccccc3o2)c2ccccc2n1C` were -23.4% (active), -4.47% and 6.38%.
Taken in the same sequence, the figures for `CN(C)CCN(C(=O)C1=COCCO1)c1nc2ccc(Cl)cc2s1` were 2.56% (inactive), -1.62% and -1.96%.
Taken in the same sequence, the figures for `CCCNC(=O)C[C@@H]1CC[C@H]2[C@@H](COc3ccc(NC(=O)C4CCCC4)cc3C(=O)N2C)O1` were 2.97% (inactive), 3.62% and 0.145%.
